Measurements published in PubChem BioAssay (EPA / NIEHS).
Several values for one entry are separate records, joined by “and”; a condition that tells them apart may be missing. Equal entries are not always repeated. The source holds several records for some structures; these can differ, active in one and inactive in another. Activity calls are given as the source filed them. The calls were made as follows: active = hit-call score of the fitted dose curve at least 0.9, where 1 is the maximum; inactive = score below 0.9.

Read-out: Interleukin 17A (IL17A), IL17A (gene 3605)
Experiment: BSK_BT_xIL17A: BioMAP Diversity Plus: BT Assay for Interleukin 17A (IL17A) Biomarker Activity (AID 2284229)
Conditions: primary human B cells with PBMC
Summary of the method: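 B cells co-cultured with PBMC were exposed to test chemicals, and secreted IL-17A was quantified 24 h after dosing by Luminex xMAP bead immunoassay. Activity was fitted in the gain direction against DMSO as baseline.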

Row | Compound | outcome | AC50
1 | Cc1c([N+](=O)[O-])cc2c(c1[N+](=O)[O-])C(C)(C)CC2(C)C | inactive | 
2 | Nc1ccc([N+](=O)[O-])cc1Cl | inactive | 
3 | O=S(=O)(F)C(F)(F)C(F)(F)C(F)(F)C(F)(F)C(F)(F)C(F)(F)C(F)(F)C(F)(F)F | inactive | 
4 | CCCCC(CC)COC(=O)c1c(Br)c(Br)c(Br)c(Br)c1C(=O)OCC(CC)CCCC (stereo unspecified) | inactive | 
5 | CCOP(=S)(S)OCC | inactive | 
6 | Cc1ccc2c(c1N)C(=O)c1ccccc1C2=O | inactive | 
7 | CC(Cl)CN(C)C (stereo unspecified) | inactive | 
8 | CCCCC(CC)COP(=O)(Oc1ccccc1)Oc1ccccc1 (stereo unspecified) |  | 20 µM (active)
9 | OCC(F)(F)OC(F)(F)C(F)(F)OC(F)(F)C(F)(F)OC(F)(F)F | inactive | 49.2 µM (active)
10 | CCOP(=S)(NC(C)C)Oc1ccccc1C(=O)OC(C)C (stereo unspecified) | inactive | 
11 | OCC(F)(F)OC(F)(F)C(F)(F)OC(F)(F)CO | inactive | 
12 | O=C(O)C(F)(OC(F)(F)C(F)(F)C(F)(F)F)C(F)(F)F (stereo unspecified) | inactive | 
13 | COP(N)(=S)OC | inactive | 
14 | O=c1ssc(Cl)c1Cl |  | 4.51 µM (active)
15 | N#Cc1cc([N+](=O)[O-])ccc1N | inactive | 
16 | CC(C)Nc1ccc(Nc2ccccc2)cc1 |  | 3.17 µM (active)
17 | C=CC(=O)OCC(CC)(COC(=O)C=C)COC(=O)C=C |  | 2.18 µM (active)
18 | CCCCOCCOP(=O)(OCCOCCCC)OCCOCCCC | inactive | 
19 | COC(=O)C(F)(F)C(F)(F)OC(F)(C(F)(F)F)C(F)(F)OC(F)=C(F)F (stereo unspecified) | inactive | 
20 | CC(C)(C)c1ccccc1OP(=O)(Oc1ccccc1)Oc1ccccc1 |  | 24 µM (active)
21 | CCOP(=S)(OCC)SCn1nnc2ccccc2c1=O | inactive | 
22 | OCC(F)(F)OC(F)(F)C(F)(F)OC(F)(F)C(F)(F)OC(F)(F)CO | inactive | 

Read-out: Vascular cell adhesion molecule 1 (VCAM1), VCAM1 (gene 7412)
Experiment: BSK_MyoF_VCAM1: BioMAP Diversity Plus: MyoF Assay for Vascular cell adhesion molecule 1 (VCAM1) Biomarker Activity (AID 2284231)
Conditions: primary human lung fibroblasts
Summary of the method: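 Primary human lung fibroblasts were dosed with test chemical for 24 h, then cell-surface VCAM-1 was measured by ELISA. Activity was fitted in the positive direction against DMSO as negative control and baseline.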

Row | Compound | AC50 | outcome
23 | Cc1c([N+](=O)[O-])cc2c(c1[N+](=O)[O-])C(C)(C)CC2(C)C | 6.96 µM (active) | 
24 | Nc1ccc([N+](=O)[O-])cc1Cl |  | inactive
25 | O=S(=O)(F)C(F)(F)C(F)(F)C(F)(F)C(F)(F)C(F)(F)C(F)(F)C(F)(F)C(F)(F)F |  | inactive
26 | CCCCC(CC)COC(=O)c1c(Br)c(Br)c(Br)c(Br)c1C(=O)OCC(CC)CCCC (stereo unspecified) |  | inactive
27 | CCOP(=S)(S)OCC |  | inactive
28 | Cc1ccc2c(c1N)C(=O)c1ccccc1C2=O |  | inactive
29 | CC(Cl)CN(C)C (stereo unspecified) | 20 µM (active) | 
30 | CCCCC(CC)COP(=O)(Oc1ccccc1)Oc1ccccc1 (stereo unspecified) | 11.1 µM (active) | 
31 | OCC(F)(F)OC(F)(F)C(F)(F)OC(F)(F)C(F)(F)OC(F)(F)F | 54.7 µM (active) and 40.5 µM (active) | 
32 | CCOP(=S)(NC(C)C)Oc1ccccc1C(=O)OC(C)C (stereo unspecified) |  | inactive
33 | OCC(F)(F)OC(F)(F)C(F)(F)OC(F)(F)CO |  | inactive
34 | O=C(O)C(F)(OC(F)(F)C(F)(F)C(F)(F)F)C(F)(F)F (stereo unspecified) |  | inactive
35 | COP(N)(=S)OC |  | inactive
36 | O=c1ssc(Cl)c1Cl | 6.69 µM (active) | 
37 | N#Cc1cc([N+](=O)[O-])ccc1N |  | inactive
38 | CC(C)Nc1ccc(Nc2ccccc2)cc1 | 20 µM (active) | 
39 | C=CC(=O)OCC(CC)(COC(=O)C=C)COC(=O)C=C | 2.5 µM (active) | 
40 | CCCCOCCOP(=O)(OCCOCCCC)OCCOCCCC |  | inactive
41 | COC(=O)C(F)(F)C(F)(F)OC(F)(C(F)(F)F)C(F)(F)OC(F)=C(F)F (stereo unspecified) |  | inactive
42 | CC(C)(C)c1ccccc1OP(=O)(Oc1ccccc1)Oc1ccccc1 | 33.7 µM (active) | 
43 | CCOP(=S)(OCC)SCn1nnc2ccccc2c1=O |  | inactive
44 | OCC(F)(F)OC(F)(F)C(F)(F)OC(F)(F)C(F)(F)OC(F)(F)CO | 41.2 µM (active) | inactive

Tested on: not listed separately
Experiment: CCTE_Mundy_HCI_Cortical_NOG_BPCount: CCTE's Neurite Outgrowth Assay in rat cortical cells for Branch Point Count, Mundy Lab (AID 2284237);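 as to AC50: branch points counted about two days after chemical exposure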
Conditions: not given
Summary of the method: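 Measured 50.33 h after dosing, this morphology endpoint uses rat primary cortical cultures labelled for betaIII-tubulin. Branch points are quantified by high-content imaging, with DMSO as negative control and baseline.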

Row | Compound | outcome | AC50
45 | CCCCC(CC)COP(=O)(Oc1ccccc1)Oc1ccccc1 (stereo unspecified) | inactive | 
46 | O=C(O)C(F)(OC(F)(F)C(F)(F)C(F)(F)F)C(F)(F)F (stereo unspecified) | inactive | 
47 | CC(C)(C)c1ccccc1OP(=O)(Oc1ccccc1)Oc1ccccc1 |  | 17.5 µM (active)

Read-out: Collagen I, COL1A1 (gene 1277)
Experiment: BSK_MyoF_CollagenI: BioMAP Diversity Plus: MyoF Assay for Collagen I Biomarker Activity (AID 2284238)
Conditions: primary human lung fibroblasts
Summary of the method: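 Human lung fibroblasts were exposed to test chemical for 24 h, then Collagen I was quantified by ELISA. Activity was fitted in the increasing direction against DMSO as the negative control and baseline.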

Row | Compound | outcome | AC50
48 | Cc1c([N+](=O)[O-])cc2c(c1[N+](=O)[O-])C(C)(C)CC2(C)C | inactive | 
49 | Nc1ccc([N+](=O)[O-])cc1Cl | inactive | 
50 | O=S(=O)(F)C(F)(F)C(F)(F)C(F)(F)C(F)(F)C(F)(F)C(F)(F)C(F)(F)C(F)(F)F | inactive | 
51 | CCCCC(CC)COC(=O)c1c(Br)c(Br)c(Br)c(Br)c1C(=O)OCC(CC)CCCC (stereo unspecified) | inactive | 
52 | CCOP(=S)(S)OCC | inactive | 
53 | Cc1ccc2c(c1N)C(=O)c1ccccc1C2=O | inactive | 
54 | CC(Cl)CN(C)C (stereo unspecified) | inactive | 
55 | CCCCC(CC)COP(=O)(Oc1ccccc1)Oc1ccccc1 (stereo unspecified) |  | 9.47 µM (active)
56 | OCC(F)(F)OC(F)(F)C(F)(F)OC(F)(F)C(F)(F)OC(F)(F)F |  | 39.9 µM (active) and 22.1 µM (active)
57 | CCOP(=S)(NC(C)C)Oc1ccccc1C(=O)OC(C)C (stereo unspecified) | inactive | 
58 | OCC(F)(F)OC(F)(F)C(F)(F)OC(F)(F)CO | inactive | 
59 | O=C(O)C(F)(OC(F)(F)C(F)(F)C(F)(F)F)C(F)(F)F (stereo unspecified) | inactive | 
60 | COP(N)(=S)OC | inactive | 
61 | O=c1ssc(Cl)c1Cl |  | 7.5 µM (active)
62 | N#Cc1cc([N+](=O)[O-])ccc1N | inactive | 
63 | CC(C)Nc1ccc(Nc2ccccc2)cc1 |  | 26 µM (active)
64 | C=CC(=O)OCC(CC)(COC(=O)C=C)COC(=O)C=C |  | 4.69 µM (active)
65 | CCCCOCCOP(=O)(OCCOCCCC)OCCOCCCC | inactive | 
66 | COC(=O)C(F)(F)C(F)(F)OC(F)(C(F)(F)F)C(F)(F)OC(F)=C(F)F (stereo unspecified) | inactive | 
67 | CC(C)(C)c1ccccc1OP(=O)(Oc1ccccc1)Oc1ccccc1 |  | 28.3 µM (active)
68 | CCOP(=S)(OCC)SCn1nnc2ccccc2c1=O | inactive | 
69 | OCC(F)(F)OC(F)(F)C(F)(F)OC(F)(F)C(F)(F)OC(F)(F)CO | inactive | 
